Set-up in all cases: scale not given: direction of the effect not stated beside the values
Test [1] has as its target Protein translocase subunit SecA (Escherichia coli (strain K12)) (UniProt P10408). The test can be described thus: Assay to Identify E. coli SecA ATPase Inhibitors. Particulars: 30 µM. In kind it is functional.
The target of test [2] is T1, Ubiquitin-activating enzyme e1, putative (Leishmania donovani (strain BPK282A1)) (UniProt E9BSI1).
T1 sequence (whole entry): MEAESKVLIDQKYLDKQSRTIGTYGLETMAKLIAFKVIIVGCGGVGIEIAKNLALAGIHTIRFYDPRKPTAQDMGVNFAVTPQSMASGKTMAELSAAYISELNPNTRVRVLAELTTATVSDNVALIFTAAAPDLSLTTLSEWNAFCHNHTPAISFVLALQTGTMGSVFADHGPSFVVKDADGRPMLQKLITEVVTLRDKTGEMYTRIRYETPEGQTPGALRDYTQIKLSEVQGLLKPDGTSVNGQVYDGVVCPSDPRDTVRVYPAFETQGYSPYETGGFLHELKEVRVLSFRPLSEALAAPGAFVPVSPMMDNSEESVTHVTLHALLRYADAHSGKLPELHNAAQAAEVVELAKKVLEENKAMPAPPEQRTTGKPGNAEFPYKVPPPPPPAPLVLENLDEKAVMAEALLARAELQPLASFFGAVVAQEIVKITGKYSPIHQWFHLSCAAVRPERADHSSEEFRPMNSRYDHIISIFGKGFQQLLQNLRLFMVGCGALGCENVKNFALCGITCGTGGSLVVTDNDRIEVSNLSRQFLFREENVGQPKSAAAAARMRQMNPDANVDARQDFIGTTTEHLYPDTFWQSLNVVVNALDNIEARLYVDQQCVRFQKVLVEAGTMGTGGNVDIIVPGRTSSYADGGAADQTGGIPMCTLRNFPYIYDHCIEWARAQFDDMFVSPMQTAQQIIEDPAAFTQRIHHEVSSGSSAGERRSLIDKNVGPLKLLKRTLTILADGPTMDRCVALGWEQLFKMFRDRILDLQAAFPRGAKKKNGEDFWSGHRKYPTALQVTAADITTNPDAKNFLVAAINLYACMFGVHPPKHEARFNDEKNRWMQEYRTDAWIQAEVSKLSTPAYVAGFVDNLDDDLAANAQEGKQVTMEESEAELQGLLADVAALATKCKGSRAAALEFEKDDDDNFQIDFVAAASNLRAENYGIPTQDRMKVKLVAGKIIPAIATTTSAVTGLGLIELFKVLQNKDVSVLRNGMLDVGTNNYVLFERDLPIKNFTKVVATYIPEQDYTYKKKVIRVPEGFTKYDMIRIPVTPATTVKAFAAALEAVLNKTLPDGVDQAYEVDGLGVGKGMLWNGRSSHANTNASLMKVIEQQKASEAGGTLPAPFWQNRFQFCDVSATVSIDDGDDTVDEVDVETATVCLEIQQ
Briefly: Leishmania donovani Ubiquitin Activating Enzyme (LdE1). In kind it is functional. The conditions noted are these: 30 µM.

In test [3] the target is AMP-activated protein kinase, AMPK (Homo sapiens) (UniProt P54646+O43741+P54619+Q9UGJ0+Q9Y478+Q13131+Q9UGI9). Briefly: AMP-dependent Kinase enzyme assay. An in vitro enzyme assay that detects ADP turnover that is directly proportional to AMPK activity. This uses naive AMPK that is activated during the assay with MK-8722. It counts as functional. Particulars: 30 µM.
Test [4] deals with Sialic acid-binding Ig-like lectin 9 (Homo sapiens) (UniProt Q9Y336). Briefly: Hs-Siglec9 ALPHAscreen SOP 20170721. The conditions noted are these: 10 µM.
A further test deals with Trypanosoma cruzi. The test can be described thus: Trypanosoma cruzi phosphomannomutase and mannose-1-phosphate guanylyltransferase assay. In kind it is functional. Particulars: 10 µM.
The target in test [5] is T2, Arginase-2, mitochondrial (Homo sapiens) (UniProt P78540).
T2 sequence (whole entry): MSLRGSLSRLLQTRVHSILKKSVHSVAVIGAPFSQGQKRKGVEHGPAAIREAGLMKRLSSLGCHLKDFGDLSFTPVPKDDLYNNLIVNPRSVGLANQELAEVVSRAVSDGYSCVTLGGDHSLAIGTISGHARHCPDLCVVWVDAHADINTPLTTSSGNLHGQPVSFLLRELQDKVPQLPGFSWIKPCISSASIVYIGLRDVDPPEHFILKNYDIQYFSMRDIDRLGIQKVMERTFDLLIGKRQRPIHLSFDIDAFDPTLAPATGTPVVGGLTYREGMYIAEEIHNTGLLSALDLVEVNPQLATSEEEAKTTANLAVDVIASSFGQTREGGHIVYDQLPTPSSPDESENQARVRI
The test can be described thus: in vitro enzyme assay to detect the production of urea directly proportional to the activity of Arginase II. Further: in the data most compounds retested in dose-response had high values. Particulars: 33.3 µM. In kind it is functional.

Test [6] has as its target T3, Proteasome subunit beta (Trypanosoma cruzi) (UniProt O96673).
T3 sequence (whole entry): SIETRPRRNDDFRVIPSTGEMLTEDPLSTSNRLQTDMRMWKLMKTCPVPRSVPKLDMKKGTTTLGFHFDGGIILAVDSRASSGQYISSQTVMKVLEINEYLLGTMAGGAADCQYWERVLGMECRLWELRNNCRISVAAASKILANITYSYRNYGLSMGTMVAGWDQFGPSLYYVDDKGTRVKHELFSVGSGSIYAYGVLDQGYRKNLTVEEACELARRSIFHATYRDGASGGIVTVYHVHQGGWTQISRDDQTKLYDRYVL
Briefly: Trypanosoma cruzi proteasome chymotrypsin-like activity (TcProtChymo) assay. Further: in the data most compounds retested in dose-response had high values. In kind it is functional. Particulars: 9.37 µM.

A further test has as its system N/A. The test can be described thus: Trypanosoma cruzi proteasome luciferase counter-screen. It counts as functional. Particulars: 9.37 µM.
For a further test, the species on record is Homo sapiens. Briefly: To identify inhibition of the IFN signalling (Jak-Stat) pathway via expression of an eGFP reporter gene under the control of an IFN-stimulated response element (ISRE) containing MxA promoter. It counts as functional. The conditions noted are these: 30 µM.
Test [7] addresses T4, Tyrosyl-tRNA synthetase, putative (Trypanosoma cruzi (strain CL Brener)) (UniProt Q4DSP6).
T4 sequence (whole entry): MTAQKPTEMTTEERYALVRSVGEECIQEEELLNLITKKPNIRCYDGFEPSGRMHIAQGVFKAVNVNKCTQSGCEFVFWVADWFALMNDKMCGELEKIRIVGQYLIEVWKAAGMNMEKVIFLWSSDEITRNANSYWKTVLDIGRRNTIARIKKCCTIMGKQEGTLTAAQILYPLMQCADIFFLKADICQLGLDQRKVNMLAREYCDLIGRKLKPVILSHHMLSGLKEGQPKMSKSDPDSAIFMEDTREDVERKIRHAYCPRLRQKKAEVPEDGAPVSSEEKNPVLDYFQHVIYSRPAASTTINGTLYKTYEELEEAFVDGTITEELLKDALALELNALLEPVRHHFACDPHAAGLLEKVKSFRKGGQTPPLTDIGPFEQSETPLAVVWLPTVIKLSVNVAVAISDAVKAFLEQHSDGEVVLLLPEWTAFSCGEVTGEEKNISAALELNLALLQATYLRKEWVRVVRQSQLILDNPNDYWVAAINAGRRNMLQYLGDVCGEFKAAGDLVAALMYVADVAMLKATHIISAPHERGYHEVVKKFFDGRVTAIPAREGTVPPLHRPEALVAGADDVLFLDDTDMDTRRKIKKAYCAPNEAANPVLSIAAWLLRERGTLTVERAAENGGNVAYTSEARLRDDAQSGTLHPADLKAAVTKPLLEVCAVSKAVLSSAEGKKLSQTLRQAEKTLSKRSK
The test can be described thus: Trypanosoma cruzi tyrosyl tRNA synthetase (TcYRS) _High Tyrosine SOP. Further: in the data most compounds retested in dose-response had high values. It counts as functional. The conditions noted are these: 30 µM.

Test [8] has as its target T4, Tyrosyl-tRNA synthetase, putative (Trypanosoma cruzi (strain CL Brener)). Briefly: Trypanosoma cruzi tyrosyl tRNA synthetase (TcYRS) SOP. Particulars: 30 µM. It counts as functional.
Test [9] deals with Chromo domain-containing protein 1 (Saccharomyces cerevisiae (strain ATCC 204508 / S288c) (Baker's yeast)) (UniProt P32657). Briefly: ScCHD-1 Enzyme Inhibition Assay. Further: in the data most compounds retested in dose-response had high values. The conditions noted are these: 30 µM. It counts as functional.

Several values for one entry are separate records, joined by “and”; a condition that tells them apart may be missing. Identical values can stand only once. For part of these data: Results with a measured potency or affinity are listed apart.

Chain of Protein translocase subunit SecA (Escherichia coli (strain K12)) (P10408 whole entry): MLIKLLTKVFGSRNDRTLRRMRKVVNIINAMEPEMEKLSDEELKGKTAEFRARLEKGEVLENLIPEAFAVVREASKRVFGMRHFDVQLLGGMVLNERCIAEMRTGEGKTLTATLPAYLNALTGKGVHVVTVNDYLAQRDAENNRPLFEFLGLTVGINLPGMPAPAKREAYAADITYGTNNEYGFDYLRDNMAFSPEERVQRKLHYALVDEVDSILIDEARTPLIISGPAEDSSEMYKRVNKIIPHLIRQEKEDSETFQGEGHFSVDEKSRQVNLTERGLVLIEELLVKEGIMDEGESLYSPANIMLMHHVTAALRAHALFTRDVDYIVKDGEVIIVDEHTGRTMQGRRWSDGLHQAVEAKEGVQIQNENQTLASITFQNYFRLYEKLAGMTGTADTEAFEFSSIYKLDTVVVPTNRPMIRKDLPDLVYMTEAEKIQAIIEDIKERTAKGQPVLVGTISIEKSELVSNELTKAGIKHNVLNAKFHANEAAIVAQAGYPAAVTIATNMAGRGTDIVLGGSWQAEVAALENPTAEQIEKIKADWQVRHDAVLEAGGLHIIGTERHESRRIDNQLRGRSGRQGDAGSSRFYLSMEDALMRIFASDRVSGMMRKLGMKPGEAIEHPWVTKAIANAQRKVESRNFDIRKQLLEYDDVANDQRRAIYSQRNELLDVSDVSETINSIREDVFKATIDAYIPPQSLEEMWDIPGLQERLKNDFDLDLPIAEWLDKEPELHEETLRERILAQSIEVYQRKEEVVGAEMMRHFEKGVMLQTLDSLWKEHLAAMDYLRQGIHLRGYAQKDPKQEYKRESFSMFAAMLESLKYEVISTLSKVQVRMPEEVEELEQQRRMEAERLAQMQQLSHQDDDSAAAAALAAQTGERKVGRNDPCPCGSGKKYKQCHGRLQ
Chain of Chromo domain-containing protein 1 (Saccharomyces cerevisiae (strain ATCC 204508 / S288c) (Baker's yeast)) (P32657 whole entry, the tested form may be a part): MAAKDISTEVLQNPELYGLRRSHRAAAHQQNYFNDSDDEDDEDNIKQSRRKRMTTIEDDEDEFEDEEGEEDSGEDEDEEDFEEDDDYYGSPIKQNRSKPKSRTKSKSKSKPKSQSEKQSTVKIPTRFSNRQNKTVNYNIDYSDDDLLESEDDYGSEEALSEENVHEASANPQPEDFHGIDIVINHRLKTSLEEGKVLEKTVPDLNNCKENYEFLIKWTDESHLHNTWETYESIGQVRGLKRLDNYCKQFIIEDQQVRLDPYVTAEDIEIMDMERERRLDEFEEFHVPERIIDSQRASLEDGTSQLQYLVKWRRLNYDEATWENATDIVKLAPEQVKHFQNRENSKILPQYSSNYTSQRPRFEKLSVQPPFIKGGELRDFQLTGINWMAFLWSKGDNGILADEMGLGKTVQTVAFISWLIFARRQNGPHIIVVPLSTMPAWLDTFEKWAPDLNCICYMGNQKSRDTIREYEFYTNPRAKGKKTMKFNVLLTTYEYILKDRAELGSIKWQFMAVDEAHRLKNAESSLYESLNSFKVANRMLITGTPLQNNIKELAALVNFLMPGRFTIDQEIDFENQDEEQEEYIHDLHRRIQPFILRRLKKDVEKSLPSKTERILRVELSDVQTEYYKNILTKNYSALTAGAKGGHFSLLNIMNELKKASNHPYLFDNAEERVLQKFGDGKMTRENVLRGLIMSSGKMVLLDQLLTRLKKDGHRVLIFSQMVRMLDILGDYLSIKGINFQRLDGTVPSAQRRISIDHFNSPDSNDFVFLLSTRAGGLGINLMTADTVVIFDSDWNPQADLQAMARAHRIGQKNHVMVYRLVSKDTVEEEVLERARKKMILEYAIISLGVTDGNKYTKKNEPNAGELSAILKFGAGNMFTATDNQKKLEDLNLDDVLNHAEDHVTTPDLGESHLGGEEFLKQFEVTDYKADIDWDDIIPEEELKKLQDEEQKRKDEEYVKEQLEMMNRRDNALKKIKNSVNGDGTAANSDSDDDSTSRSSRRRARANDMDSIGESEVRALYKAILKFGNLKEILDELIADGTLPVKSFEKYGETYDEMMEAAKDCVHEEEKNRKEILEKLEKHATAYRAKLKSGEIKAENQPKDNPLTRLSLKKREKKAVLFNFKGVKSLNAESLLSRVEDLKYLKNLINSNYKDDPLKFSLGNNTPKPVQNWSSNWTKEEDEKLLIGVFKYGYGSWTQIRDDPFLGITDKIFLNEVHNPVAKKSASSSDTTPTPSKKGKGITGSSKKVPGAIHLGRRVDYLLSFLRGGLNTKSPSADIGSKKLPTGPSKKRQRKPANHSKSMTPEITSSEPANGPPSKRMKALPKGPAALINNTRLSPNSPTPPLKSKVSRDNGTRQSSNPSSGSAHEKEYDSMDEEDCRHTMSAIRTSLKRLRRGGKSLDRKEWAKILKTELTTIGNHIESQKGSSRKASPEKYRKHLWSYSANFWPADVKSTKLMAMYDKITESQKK
Chain of Sialic acid-binding Ig-like lectin 9 (Homo sapiens) (Q9Y336 whole entry): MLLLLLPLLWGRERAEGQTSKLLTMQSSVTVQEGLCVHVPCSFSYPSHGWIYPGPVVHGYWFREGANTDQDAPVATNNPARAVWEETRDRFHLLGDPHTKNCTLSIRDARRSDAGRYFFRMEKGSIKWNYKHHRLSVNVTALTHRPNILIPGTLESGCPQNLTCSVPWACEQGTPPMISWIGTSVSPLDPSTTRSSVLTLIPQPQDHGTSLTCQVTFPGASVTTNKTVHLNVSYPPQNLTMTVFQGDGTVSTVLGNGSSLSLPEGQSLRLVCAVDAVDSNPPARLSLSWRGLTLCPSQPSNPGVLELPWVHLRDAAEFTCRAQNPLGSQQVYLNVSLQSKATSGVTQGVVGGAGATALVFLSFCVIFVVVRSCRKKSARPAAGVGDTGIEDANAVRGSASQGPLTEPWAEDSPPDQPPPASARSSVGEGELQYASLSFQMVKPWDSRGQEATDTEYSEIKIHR

`COc1cccc(-c2nc(C)c(C(=O)N[C@@H](C)C(=O)O)s2)c1`: the Percent Effect in test [1] was -0.174%; in test [2], 12%; in [3], -0.167%; in test [4], -2.7%; with Trypanosoma cruzi it was -2.36%; in test [5], -12.5%. Moreover, the Percent Effect in [6] is 77.2% and 81.5% and 84.7%; in the test with N/A it was 56.5% and 53.9%; in the test listed under Homo sapiens it was 5.55%; in test [7], 9.52%; in [8] it was 12.8%; in [9] it was -7.59%.
With `COc1cc(/C=C/c2ncc(C(=O)O)s2)cc(Cl)c1O`, the Percent Effect was 3.12% in test [1]; 13.9% in [2]; 50.5% in test [3]; -3.01% in test [4]; 0.923% with Trypanosoma cruzi; 4.95% in [5]. Moreover, the Percent Effect in [6] was 99.9% and 99% and 99.8%; in the test with N/A it was 92.6% and 91.5%; in the test listed under Homo sapiens, -2.51%; in test [7] it was 4.17%; in test [8], 15.2%; in test [9], -33.3%.
For the molecule `Cn1cccc1C(=O)N1CCC2(CC1)CN(c1cncnc1)C(=O)CO2`, the Percent Effect was -7.32% in test [1]; -189% in test [2]; -15.1% in test [3]; -0.563% in test [4]; -6.69% in the test on Trypanosoma cruzi; -1.17% in test [5]. The Percent Effect in test [6] is 51% and 53.6% and 55.8%; in the test with N/A, 4.36% and 0.727%; in the test listed under Homo sapiens, 18.6%; in test [7], -69.2%; in [8], -150%; in [9], -4.5%.
As to `NC(=O)c1nc(COc2ccc3c(c2)OCO3)no1`, the Percent Effect in test [1] was 2.5%; in test [2], 9.33%; in test [3], 10%; in test [4] it was 1.5%; with Trypanosoma cruzi, -8.84%; in [5], -7.22%. Further, the Percent Effect in test [6] was 45% and 40.2% and 44%; in the test with N/A, 21.3% and 24%; in the test listed under Homo sapiens, 3.46%; in test [7], 2.12%; in test [8], 10.3%; in test [9], -8.03%.
On to `O=C(CC1CN(Cc2ccccc2)CCO1)Nc1ccccc1F` (stereo not drawn), for which the Percent Effect in test [1] is -4.53%; in test [2], 21.6%; in [3] it was -4.08%; in test [4] it was 3.88%; in the test on Trypanosoma cruzi, 2.15%; in test [5], 4.17%. Besides, the Percent Effect was 64.1% and 65% and 65.1% in test [6]; 32.6% and 32.9% with N/A; 4.52% in the test listed under Homo sapiens; 8.91% in [7]; 15.8% in test [8]; -1.97% in test [9].
Turning to `Cc1ccc(CN(C)C(=O)CN2CC(n3cccn3)C2)o1`, the Percent Effect is -6.67% in [1]; 2.63% in [2]; 17.5% in [3]; -1.07% in test [4]; -1.46% in the test on Trypanosoma cruzi; -4.73% in [5]. Also, the Percent Effect was 23.1% and 34.2% and 27.3% in [6]; 20.4% and 19.7% in the test with N/A; 22.7% in the test listed under Homo sapiens; -2.13% in [7]; -2.6% in test [8]; -1.83% in [9].
For `Cc1cc(C2CCCN(C(=O)c3c(C)noc3C)C2)n[nH]1` (stereo not drawn), the Percent Effect is -3.57% in [1]; 2.63% in test [2]; 9.83% in [3]; 9.23% in test [4]; 0.292% with Trypanosoma cruzi; -20.1% in [5]. Further, the Percent Effect is 16.6% and 37.9% and 18.8% in [6]; 18% and 16.2% in the test on N/A; -5.01% in the test listed under Homo sapiens; 7.45% in test [7]; 7.79% in [8]; -1.42% in test [9].
As for `Cc1ccc(-c2cc(C(=O)NC(C)C(=O)N3CCCCC3)on2)cc1` (stereo not drawn), the Percent Effect is -6.75% in [1]; 13.2% in test [2]; 6.88% in test [3]; 1.96% in test [4]; 4.19% in the test with Trypanosoma cruzi; 5.92% in [5]. Moreover, the Percent Effect in test [6] was 34.9% and 32.7% and 30.8%; in the test on N/A it was 29.4%; in the test listed under Homo sapiens, 10.4%; in test [7], 2.13%; in test [8] it was 10.4%; in test [9] it was -6.32%.
In the case of `O=C(Nc1ccc(F)c(Br)c1)N1CCCC1`, the Percent Effect is -2.64% in test [1]; -2.7% in test [2]; 4.93% in test [3]; -0.317% in test [4]; -4.49% in the test with Trypanosoma cruzi; 2.92% in test [5]. Also, the Percent Effect in [6] was 53.1% and 53% and 53.3%; in the test on N/A, 8.61% and 7.62%; in the test listed under Homo sapiens it was 18.2%; in test [7], -34.6%; in test [8], 3.66%; in test [9], -3.18%.
